Experimental data published in PubChem BioAssay (NCI).
Compounds without any hit were thinned out: in the full panel of roughly 79,000, 15% have a hit. Calls of active or inactive are those of the source. Cut-off read from the data, not from the text of the source: active = growth inhibition above about 70%; inactive = the rest.

How the values were obtained:
[1] = NCI Yeast Anticancer Drug Screen. Data for the rad52 strain (AID 147);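 note: 0% = growth of vehicle-treated control cultures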; details: S. cerevisiae rad52 mutant growth inhibition, hits give high values
Summary of the method: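 Inhibition of yeast growth, referenced to vehicle controls, was the measured output for a strain with defective DNA damage repair.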

[2] = NCI Yeast Anticancer Drug Screen. Data for the wt1 strain (AID 149);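 note: 0% = growth of vehicle-treated wt1 cultures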; details: S. cerevisiae wt1 strain (SPY 50644) growth inhibition, hits give high values
Summary of the method: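 The wt1 strain was treated with compounds, and growth was compared with vehicle-treated cultures to give inhibition.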

[3] = NCI Yeast Anticancer Drug Screen. Data for the rad50EPP+ strain (AID 151);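 note: 0% = growth of vehicle-treated control cultures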; details: S. cerevisiae rad50 mutant strain, hits give high values
Summary of the method: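 Genetically defined yeast (rad50EPP+, DNA damage repair alteration) is grown with compound, and inhibition of growth is expressed relative to vehicle-treated controls.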

[4] = NCI Yeast Anticancer Drug Screen. Data for the mgt1 strain (AID 153); details: S. cerevisiae mgt1 mutant growth inhibition, hits give high values
Summary of the method: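 In the mgt1 strain, test compounds were added and growth inhibition was determined relative to vehicle-treated controls.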

[5] = NCI Yeast Anticancer Drug Screen. Data for the rad50 strain (AID 155);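 note: 0% = growth of vehicle-only cultures of the same strain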; details: S. cerevisiae rad50 strain growth inhibition, hits give high values
Summary of the method: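 Cells are treated with compound, grown, and their growth is then scored against vehicle-only cultures of the same repair-deficient yeast strain.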

[6] = NCI Yeast Anticancer Drug Screen. Data for the mec2-1 strain (AID 157); details: S. cerevisiae mec2-1 strain, hits give high values
Summary of the method: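 Each compound was tested on mec2-1 yeast, a strain altered in DNA damage repair or cell cycle control. Growth inhibition is reported relative to vehicle.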

[7] = NCI Yeast Anticancer Drug Screen. Data for the rad14 strain (AID 159);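 note: 0% = growth of vehicle-treated control cultures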; details: S. cerevisiae rad14 strain growth inhibition, hits give high values
Summary of the method: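 Readout: yeast growth inhibition, referenced to vehicle-only cultures. Strain bears a defined alteration in DNA damage repair.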

[8] = at 5.0 µM (retest, dose inferred, filed as 0.5)
[9] = at 50.0 µM (retest, dose inferred, filed as 5.0)

Measured: growth inhibition

OC1(c2ccccc2)CSC2=Nc3ccccc3C3CCN1N23 (centres undefined)
active: [1]; at 100.0 µM 91% | [2]; at 100.0 µM 95% | [4]; at 100.0 µM 94% | [5]; at 100.0 µM 92% | [6]; at 100.0 µM 93%
inactive: [1]; at 1.2 µM -41% | [1]; at 3.7 µM -50% | [1]; at 11.0 µM -45% | [1]; at 33.0 µM -29% | [2]; at 1.2 µM -82% | [2]; at 3.7 µM -83% | [2]; at 11.0 µM -89% | [2]; at 33.0 µM -33% | [3]; at 1.2 µM -29% | [3]; at 3.7 µM -40% | [3]; at 11.0 µM -47% | [3]; at 33.0 µM -22% | [3]; at 100.0 µM 66% | [4]; at 1.2 µM -45% | [4]; at 3.7 µM -43% | [4]; at 11.0 µM -38% | [4]; at 33.0 µM 57% | [5]; at 1.2 µM -66% | [5]; at 3.7 µM -75% | [5]; [8] 24% | [5]; at 11.0 µM -61% | [5]; at 33.0 µM -20% | [5]; [9] 47% | [5]; at 50.0 µM 51.5% | [6]; at 1.2 µM -86% | [6]; at 3.7 µM -71% | [6]; [8] 12% | [6]; at 11.0 µM -91% | [6]; at 33.0 µM -21% | [6]; [9] 40% | [6]; at 50.0 µM 43.7% | [7]; at 1.2 µM -51% | [7]; at 3.7 µM -32% | [7]; at 11.0 µM -36%
